Inconclusive results are not listed. Values without a mark were called inactive. Calls of active or inactive are those of the source. Calls come from the whole dose curve; as a rule, active = well fitted activation curve with a large enough effect in the signal ratio in the repeat runs (not every such curve was filed as active); inconclusive = weak or mixed curves, or effect the other way; inactive = no such curve, though single readings can be large or run the other way; the % refers to the signal ratio.
% is set by controls: 0 for no effect and ±100 for the full control effect; potency is the fitted concentration of half-maximal effect.

The test can be described thus: qHTS assay for small molecule agonists of the antioxidant response element (ARE) signaling pathway (AID 743202). The settings on record: HepG2 ARE-bla reporter, beta-lactamase FRET, 16 h; series mostly up to 73.3 µM; activation: at the top concentration. An excerpt: U.S. Tox21 Program National Center for Advancing Translational Sciences [NCATS] NIH Chemical Genomics Center [NCGC] U.S. Environmental Protection Agency [EPA] National Institutes of Environmental Health Sciences [NIEHS] National Toxicology Program [NTP] U.S. Food and Drug Administration [FDA] Tox21 Assay Overview: Oxidative stress has been implicated in the pathogenesis of a variety of diseases ranging from cancer to neurodegeneration. The antioxidant response element (ARE) signaling pathway plays an important role in the amelioration of oxidative stress. The CellSensor ARE-bla HepG2 cell line (Invitrogen) can be used for analyzing the Nrf2/antioxidant response signaling pathway. Nrf2 (NF-E2-related factor 2) and Nrf1 are transcription factors that bind to AREs and activate these genes. The CellSensor ARE-bla Hep G2 cell line contains a beta-lactamase reporter gene under control of the Antioxidant Response Element (ARE) stably integrated into HepG2 cells. The activation of the report gene under culture conditions can be detected by fluorescence intensity. This cell line has been used to screen the Tox21 10K compound library to identify agonists that induce oxidative stress.
Tox21 Assay Protocol Summary: The ARE-bla cells were dispensed at 2,000 cells/5 ul/well in 1536-well black wall/clear bottom plates using a Multidrop dispenser. After the assay plates were incubated at a 37 C/5% CO2 incubator for 5 hours, 23 nL of compounds dissolved in DMSO, positive controls or DMSO only was transferred to the assay plate by a pin tool. The plates were incubated at 37 C for 16 hours. After 1 uL of LiveBLAzer B/G FRET substrate was added using a Flying Reagent Dispenser, the plates were incubated at room temperature for 2 hours, and fluorescence intensity was measured by an Envision plate reader.
For orientation: In qHTS, concentration-response curves come from the screen itself.
Consider `Fc1ccc(C2(Cn3cncn3)OC2c2ccccc2Cl)cc1` (stereo not given), for which the “activation” value is -3.07%.
`O=P(O)(Oc1ccccc1)Oc1ccccc1`: the “activation” value is -17%.
`O=C(NCO)NCO`: the “activation” value was -1.73% [at 94.8 µM].
Regarding `CNC(=O)Oc1c(C(C)(C)C)cc(C)cc1C(C)(C)C`, the “activation” value was -3.17%.
Same read-out and setting: the value for `CC1=NNC(=O)N(/N=C/c2cccnc2)C1` was -1.38%.
`Clc1cccc(N2CCNCC2)c1`: the “activation” value was -8.14%.
For `COC(=O)c1ccccc1S(=O)(=O)NC(=O)Nc1nc(C)cc(C)n1`, the “activation” value was 4.71%.
Turning to `O=C1CN=C(c2ccccc2)c2cc([N+](=O)[O-])ccc2N1`, the “activation” value is 5.47%.
On to `CCc1cc2c(s1)-n1c(C)nnc1CN=C2c1ccccc1Cl`, for which the “activation” value is -0.17%.
Consider `CCCCOC(=O)c1ccccc1C(=O)O`, for which the “activation” value is -6.87%.
Regarding `Cc1cccc(C#N)c1`, the “activation” value was 8.4%.
Still for that read-out and setting: the value for `CN1CCN(C(=O)O[C@H]2c3nccnc3C(=O)N2c2ccc(Cl)cn2)CC1` was -0.608%; that for `CCCSC(=O)N(CCC)CCC` was -0.211%.
Turning to `CN1C[C@@H](NS(=O)(=O)N(C)C)C[C@@H]2c3cccc4c3c(cn4C)C[C@H]21`, the “activation” value was -4.99%.
Still for that read-out and setting: the value for `c1coc(-c2nc3ccccc3[nH]2)c1` was 1.9%; that for `CCC#N` was -11.9% [at 94.8 µM].
In the case of `O=C(O)C(Br)CBr` (stereo not given), the Potency was 27.8 µM (active).
As for `C=C(C)CN(CC)c1c([N+](=O)[O-])cc(C(F)(F)F)cc1[N+](=O)[O-]`, the “activation” value was -6.91%.
Consider `ClC(Cl)(Cl)C(Cl)(Cl)Cl`, for which the “activation” value is -4.89% [at 94.8 µM].
On to `CC(C)CC#N`, for which the “activation” value was -12.3% [at 94.8 µM].
On the same count and under the same terms, the value for `CCOC(=O)CP(=O)(OCC)OCC` was -2.46%; that for `Nc1ccccc1Cl` was 1.54%.
Turning to `Nc1n[nH]c(N)n1`, the “activation” value was -16.8% [at 94.8 µM].
On the same count and under the same terms, in the case of `ClCC(Cl)(Cl)Cl` it was -2.7% [at 94.8 µM].
With `CN(N=O)C(N)=O`, the “activation” value was 0.615%.
Consider `CC(C)[N+](=O)[O-]`, for which the “activation” value was 2.03%.
Consider `CC(N)=S`, for which the “activation” value is -1.7%.
On to `COC(=O)COc1ccc(Cl)cc1Cl`, for which the “activation” value was 0.638%.
Turning to `CSc1ccc(C(=O)C(C)(C)N2CCOCC2)cc1`, the “activation” value was -12.2%.
Take `COc1ncc(F)c2nc(S(=O)(=O)Nc3c(F)cccc3F)nn12`: the “activation” value was 9.64%.
On to `O=C(Cc1ccccc1)OCc1ccccc1`, for which the “activation” value is -10% [at 94.8 µM].
`CC(C)CP(=S)(S)CC(C)C`: the “activation” value was 1.55%.
The same measure, in the same setting: in the case of `C[N+](C)=CCl` it was 11.1%.
Same read-out and setting: the value for `CCCCCCBr` was 0.336% [at 94.8 µM]; that for `c1ccc(N2CCNCC2)cc1` was -5.05%; that for `CCOC(=O)C1(c2ccccc2)CCN(CCc2ccc(N)cc2)CC1` was 9.95%.
The same measure, in the same setting: in the case of `Nc1cnn(-c2ccccc2)c(=O)c1Cl` it was -0.324%.
For the compound `CCCCP(CCCC)CCCC`, the “activation” value is -0.407%.
As to `N#Cc1c(Cl)cccc1Cl`, the “activation” value was 3.49%.
Regarding `ClCCOCOCCCl`, the “activation” value was -5.74% [at 94.8 µM].

The record behind these values is PubChem BioAssay (Tox21).
